Test results taken from publication PMC7862700, “An all-to-all approach to the identification of sequence-specific readers for epigenetic DNA modifications on cytosine”.

Assays:
Test in all cases: DAPPL (digital affinity profiling via proximity ligation, sequencing); 10 mM Tris-HCl pH 7.5, 50 mM NaCl, 1 mM DTT, 4% glycerol, room temperature, 30 min; GST-TFs on glutathione beads, 16-mer random dsDNA library, 0.1% formaldehyde crosslink after washing; high values mean tight binding
FEV = target: T1, FEV (Homo sapiens, UniProt Q99581 1-238); settings: protein: recombinant; tags: N-terminal GST; dsDNA, one strand shown
T1 sequence: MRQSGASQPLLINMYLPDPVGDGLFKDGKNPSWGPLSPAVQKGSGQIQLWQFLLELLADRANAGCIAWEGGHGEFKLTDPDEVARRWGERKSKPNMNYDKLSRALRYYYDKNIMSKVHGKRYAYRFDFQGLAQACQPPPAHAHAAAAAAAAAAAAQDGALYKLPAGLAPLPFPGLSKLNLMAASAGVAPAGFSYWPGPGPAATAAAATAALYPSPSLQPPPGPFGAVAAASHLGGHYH
Summary of the method: (§1)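 Beads coated with glutathione captured GST-fused human transcription factors that had been expressed in yeast, and the factors were then given DNA barcodes and pooled with a tag-only sample. The pools were incubated with 200 nmole of a random double-stranded 16-mer DNA library in Tris/NaCl/DTT/glycerol buffer for 30 min at room temperature, washed, crosslinked with 0.1% formaldehyde and proximity-ligated with BsaI/T4 ligase at 37 °C for 1 h. PCR amplification and Illumina NextSeq500 sequencing came last. Binding signal is each hexamer's read frequency for a factor divided by its frequency for the tag-only sample.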

ETV5 = ETV5 (Homo sapiens, UniProt P41161 1-510); settings: protein: recombinant; tags: N-terminal GST; dsDNA, one strand shown
Sequence of ETV5 (P41161 whole entry): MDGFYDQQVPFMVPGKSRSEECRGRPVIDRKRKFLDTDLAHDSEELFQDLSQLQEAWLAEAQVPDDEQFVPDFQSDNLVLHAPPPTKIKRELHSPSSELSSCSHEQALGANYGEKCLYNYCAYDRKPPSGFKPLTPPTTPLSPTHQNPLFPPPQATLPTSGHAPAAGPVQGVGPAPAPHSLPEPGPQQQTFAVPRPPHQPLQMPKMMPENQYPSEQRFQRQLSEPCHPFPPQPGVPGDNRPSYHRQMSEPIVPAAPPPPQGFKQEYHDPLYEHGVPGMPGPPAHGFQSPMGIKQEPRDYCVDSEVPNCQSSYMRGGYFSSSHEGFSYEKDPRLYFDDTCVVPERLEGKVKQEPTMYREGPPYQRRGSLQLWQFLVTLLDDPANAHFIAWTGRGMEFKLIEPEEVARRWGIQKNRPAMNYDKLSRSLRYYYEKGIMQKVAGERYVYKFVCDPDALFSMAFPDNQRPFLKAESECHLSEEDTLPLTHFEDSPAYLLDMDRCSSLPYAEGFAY
Summary of the method: as §1

HSF1 = HSF1 (Homo sapiens, UniProt Q00613 1-529); settings: protein: recombinant; tags: N-terminal GST; chain copies: 3; dsDNA, one strand shown
Sequence of HSF1 (Q00613 whole entry): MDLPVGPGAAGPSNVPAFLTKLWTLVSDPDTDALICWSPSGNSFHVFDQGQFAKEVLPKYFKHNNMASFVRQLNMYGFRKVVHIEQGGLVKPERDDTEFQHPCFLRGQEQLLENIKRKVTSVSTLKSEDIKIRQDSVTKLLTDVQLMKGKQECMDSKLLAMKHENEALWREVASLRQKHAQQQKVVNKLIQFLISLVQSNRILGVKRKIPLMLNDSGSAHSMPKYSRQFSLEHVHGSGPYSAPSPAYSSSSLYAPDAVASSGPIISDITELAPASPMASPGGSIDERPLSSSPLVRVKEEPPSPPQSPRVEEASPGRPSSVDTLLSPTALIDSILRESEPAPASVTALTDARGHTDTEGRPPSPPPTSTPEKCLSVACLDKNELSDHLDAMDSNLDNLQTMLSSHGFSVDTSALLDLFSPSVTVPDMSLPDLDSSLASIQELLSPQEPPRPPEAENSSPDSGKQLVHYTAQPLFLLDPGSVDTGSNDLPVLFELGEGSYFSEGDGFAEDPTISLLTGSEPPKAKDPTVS
Summary of the method: as §1

SPIC = target: T2, SPIC (Homo sapiens, UniProt Q8N5J4 1-248); settings: protein: recombinant; tags: N-terminal GST; dsDNA, one strand shown
T2 sequence: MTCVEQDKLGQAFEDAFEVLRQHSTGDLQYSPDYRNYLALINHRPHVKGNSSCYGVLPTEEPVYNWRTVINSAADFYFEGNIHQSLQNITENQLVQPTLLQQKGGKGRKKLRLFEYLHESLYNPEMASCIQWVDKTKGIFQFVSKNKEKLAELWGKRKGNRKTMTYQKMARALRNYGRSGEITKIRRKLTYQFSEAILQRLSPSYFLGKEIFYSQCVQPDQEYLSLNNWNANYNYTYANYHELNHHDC
Summary of the method: as §1

ELF4 = ELF4 (Homo sapiens, UniProt Q99607 1-663); settings: protein: recombinant; tags: N-terminal GST; dsDNA, one strand shown
Sequence of ELF4 (Q99607 whole entry): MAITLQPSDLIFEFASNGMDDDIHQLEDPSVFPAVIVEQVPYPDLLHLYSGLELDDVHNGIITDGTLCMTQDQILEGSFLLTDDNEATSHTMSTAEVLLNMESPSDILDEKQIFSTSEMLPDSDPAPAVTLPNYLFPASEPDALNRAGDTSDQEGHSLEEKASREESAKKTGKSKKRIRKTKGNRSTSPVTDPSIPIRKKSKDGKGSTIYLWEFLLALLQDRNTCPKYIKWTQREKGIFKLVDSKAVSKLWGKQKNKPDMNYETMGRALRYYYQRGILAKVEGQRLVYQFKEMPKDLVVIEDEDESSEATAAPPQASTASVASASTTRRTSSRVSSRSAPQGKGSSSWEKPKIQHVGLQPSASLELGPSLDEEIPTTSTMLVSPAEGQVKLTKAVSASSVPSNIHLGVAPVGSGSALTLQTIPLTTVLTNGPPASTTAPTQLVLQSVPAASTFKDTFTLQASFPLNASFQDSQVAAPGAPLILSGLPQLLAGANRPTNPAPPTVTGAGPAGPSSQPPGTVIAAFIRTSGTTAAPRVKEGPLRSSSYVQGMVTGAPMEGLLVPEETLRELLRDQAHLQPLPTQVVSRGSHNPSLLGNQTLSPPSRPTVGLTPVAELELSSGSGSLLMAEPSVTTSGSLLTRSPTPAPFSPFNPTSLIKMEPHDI
Summary of the method: as §1

ELK4 = target: T3, ELK4 (Homo sapiens, UniProt P28324-2 1-405); settings: protein: recombinant; tags: N-terminal GST; dsDNA, one strand shown
T3 sequence: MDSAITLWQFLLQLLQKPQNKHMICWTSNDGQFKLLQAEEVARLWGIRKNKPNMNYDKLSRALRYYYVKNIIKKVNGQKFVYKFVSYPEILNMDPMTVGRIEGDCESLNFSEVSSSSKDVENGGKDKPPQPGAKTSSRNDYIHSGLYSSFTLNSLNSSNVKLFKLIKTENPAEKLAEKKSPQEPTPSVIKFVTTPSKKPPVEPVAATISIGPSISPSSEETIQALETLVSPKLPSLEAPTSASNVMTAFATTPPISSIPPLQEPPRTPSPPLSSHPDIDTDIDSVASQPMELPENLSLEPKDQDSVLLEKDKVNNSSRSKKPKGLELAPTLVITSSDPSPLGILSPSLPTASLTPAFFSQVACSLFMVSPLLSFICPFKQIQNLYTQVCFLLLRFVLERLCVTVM
Summary of the method: as §1

ETV2 = target: T4, ETV2 (Homo sapiens, UniProt O00321 1-342); settings: protein: recombinant; tags: N-terminal GST; dsDNA, one strand shown
T4 sequence: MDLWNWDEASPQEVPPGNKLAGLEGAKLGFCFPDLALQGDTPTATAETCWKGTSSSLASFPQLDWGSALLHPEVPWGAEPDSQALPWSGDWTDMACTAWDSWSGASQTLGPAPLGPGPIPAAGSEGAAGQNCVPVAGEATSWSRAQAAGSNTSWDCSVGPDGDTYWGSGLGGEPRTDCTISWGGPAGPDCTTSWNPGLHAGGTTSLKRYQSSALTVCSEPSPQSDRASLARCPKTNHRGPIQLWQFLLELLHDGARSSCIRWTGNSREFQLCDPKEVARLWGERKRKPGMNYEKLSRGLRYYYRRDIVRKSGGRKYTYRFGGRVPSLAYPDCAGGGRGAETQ
Summary of the method: as §1

ELF3 = target: T5, ELF3 (Homo sapiens, UniProt P78545 1-371); settings: protein: recombinant; tags: N-terminal GST; dsDNA, one strand shown
T5 sequence: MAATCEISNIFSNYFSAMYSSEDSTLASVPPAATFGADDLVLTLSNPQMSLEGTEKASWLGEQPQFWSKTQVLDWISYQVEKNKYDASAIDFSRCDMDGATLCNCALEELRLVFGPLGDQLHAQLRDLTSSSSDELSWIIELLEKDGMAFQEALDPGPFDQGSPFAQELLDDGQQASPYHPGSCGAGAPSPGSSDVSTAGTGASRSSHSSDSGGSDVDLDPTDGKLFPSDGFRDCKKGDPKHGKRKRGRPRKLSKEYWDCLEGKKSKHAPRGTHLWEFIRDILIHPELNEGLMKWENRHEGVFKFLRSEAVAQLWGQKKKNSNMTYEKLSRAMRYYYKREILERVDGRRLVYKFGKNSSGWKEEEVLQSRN
Summary of the method: as §1

CRX = CRX (Homo sapiens, UniProt O43186 1-299); settings: protein: recombinant; tags: N-terminal GST; dsDNA, one strand shown
Sequence of CRX (O43186 whole entry): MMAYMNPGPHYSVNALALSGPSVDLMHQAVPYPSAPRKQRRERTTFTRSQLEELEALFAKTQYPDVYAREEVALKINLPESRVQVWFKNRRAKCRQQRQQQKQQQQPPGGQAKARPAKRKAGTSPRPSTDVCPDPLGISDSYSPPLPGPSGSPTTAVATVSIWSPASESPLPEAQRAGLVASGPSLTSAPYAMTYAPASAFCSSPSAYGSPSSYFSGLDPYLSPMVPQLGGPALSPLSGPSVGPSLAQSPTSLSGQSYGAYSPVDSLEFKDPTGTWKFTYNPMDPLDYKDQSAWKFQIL
Summary of the method: as §1

ETV1 = ETV1 (Homo sapiens, UniProt P50549 1-477); settings: protein: recombinant; tags: N-terminal GST; dsDNA, one strand shown
Sequence of ETV1 (P50549 whole entry): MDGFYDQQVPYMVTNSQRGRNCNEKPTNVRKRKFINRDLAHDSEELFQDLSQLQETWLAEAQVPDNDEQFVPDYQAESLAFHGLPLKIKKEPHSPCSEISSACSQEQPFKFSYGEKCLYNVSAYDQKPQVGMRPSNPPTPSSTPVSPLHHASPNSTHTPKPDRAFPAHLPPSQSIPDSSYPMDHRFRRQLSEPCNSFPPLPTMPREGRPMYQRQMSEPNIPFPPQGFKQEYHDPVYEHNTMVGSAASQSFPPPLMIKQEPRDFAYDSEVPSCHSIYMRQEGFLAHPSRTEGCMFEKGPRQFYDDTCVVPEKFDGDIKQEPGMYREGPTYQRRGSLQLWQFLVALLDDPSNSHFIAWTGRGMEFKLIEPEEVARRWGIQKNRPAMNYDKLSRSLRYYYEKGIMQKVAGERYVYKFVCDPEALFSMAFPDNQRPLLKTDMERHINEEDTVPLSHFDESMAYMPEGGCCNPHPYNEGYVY
Summary of the method: as §1

ERF = target: T6, ERF (Homo sapiens, UniProt P50548 1-548); settings: protein: recombinant; tags: N-terminal GST; dsDNA, one strand shown
T6 sequence: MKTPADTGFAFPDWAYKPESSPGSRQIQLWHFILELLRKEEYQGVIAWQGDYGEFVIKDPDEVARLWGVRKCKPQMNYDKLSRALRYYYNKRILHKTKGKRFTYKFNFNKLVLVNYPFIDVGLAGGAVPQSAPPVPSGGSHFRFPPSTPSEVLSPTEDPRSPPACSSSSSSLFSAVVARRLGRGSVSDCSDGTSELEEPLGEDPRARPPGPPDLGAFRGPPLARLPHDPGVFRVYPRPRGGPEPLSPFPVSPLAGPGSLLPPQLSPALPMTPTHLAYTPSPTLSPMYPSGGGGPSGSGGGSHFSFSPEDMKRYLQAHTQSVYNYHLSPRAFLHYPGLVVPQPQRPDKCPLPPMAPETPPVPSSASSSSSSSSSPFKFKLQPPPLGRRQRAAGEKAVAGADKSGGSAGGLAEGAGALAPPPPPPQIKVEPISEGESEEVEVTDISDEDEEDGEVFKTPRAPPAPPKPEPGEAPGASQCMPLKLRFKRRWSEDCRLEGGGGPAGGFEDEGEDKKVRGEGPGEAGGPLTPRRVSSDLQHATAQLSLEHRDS
Summary of the method: as §1

ETV3L = target: T7, ETV3L (Homo sapiens, UniProt Q6ZN32 1-361); settings: protein: recombinant; tags: N-terminal GST; dsDNA, one strand shown
T7 sequence: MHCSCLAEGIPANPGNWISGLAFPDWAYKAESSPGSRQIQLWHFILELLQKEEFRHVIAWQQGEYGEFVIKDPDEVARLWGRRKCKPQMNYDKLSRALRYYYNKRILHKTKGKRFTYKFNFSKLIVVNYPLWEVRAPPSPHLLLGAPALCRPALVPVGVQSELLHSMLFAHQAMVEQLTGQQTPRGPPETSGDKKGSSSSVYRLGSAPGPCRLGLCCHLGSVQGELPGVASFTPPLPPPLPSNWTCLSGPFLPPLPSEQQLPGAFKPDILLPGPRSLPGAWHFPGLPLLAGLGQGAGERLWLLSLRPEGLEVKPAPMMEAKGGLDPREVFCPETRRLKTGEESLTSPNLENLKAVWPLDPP
Summary of the method: as §1

ETS2 = target: T8, ETS2 (Homo sapiens, UniProt P15036 1-469); settings: protein: recombinant; tags: N-terminal GST; dsDNA, one strand shown
T8 sequence: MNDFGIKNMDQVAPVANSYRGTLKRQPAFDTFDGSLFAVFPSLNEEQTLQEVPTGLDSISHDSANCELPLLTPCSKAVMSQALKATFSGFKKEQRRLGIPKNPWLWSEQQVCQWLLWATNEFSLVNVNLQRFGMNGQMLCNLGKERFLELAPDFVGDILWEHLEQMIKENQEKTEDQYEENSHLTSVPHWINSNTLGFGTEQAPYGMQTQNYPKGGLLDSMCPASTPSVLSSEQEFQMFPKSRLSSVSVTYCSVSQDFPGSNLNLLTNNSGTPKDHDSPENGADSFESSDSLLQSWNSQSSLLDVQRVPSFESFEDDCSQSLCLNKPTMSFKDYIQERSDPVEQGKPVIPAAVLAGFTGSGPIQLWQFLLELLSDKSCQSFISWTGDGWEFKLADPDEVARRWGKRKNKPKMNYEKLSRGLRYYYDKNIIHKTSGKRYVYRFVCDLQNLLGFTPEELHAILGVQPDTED
Summary of the method: as §1

SPDEF = target: T9, SPDEF (Homo sapiens, UniProt O95238 1-335); settings: protein: recombinant; tags: N-terminal GST; dsDNA, one strand shown
T9 sequence: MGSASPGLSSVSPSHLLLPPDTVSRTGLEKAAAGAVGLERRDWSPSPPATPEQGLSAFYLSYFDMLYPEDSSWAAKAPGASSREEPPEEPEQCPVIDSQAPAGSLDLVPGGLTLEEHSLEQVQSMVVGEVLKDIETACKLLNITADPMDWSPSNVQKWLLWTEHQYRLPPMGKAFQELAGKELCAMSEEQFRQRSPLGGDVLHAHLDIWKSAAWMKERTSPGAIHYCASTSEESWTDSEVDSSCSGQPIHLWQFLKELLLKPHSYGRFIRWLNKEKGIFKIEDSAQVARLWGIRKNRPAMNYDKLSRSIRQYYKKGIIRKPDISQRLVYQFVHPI
Summary of the method: as §1

ETV7 = target: T10, ETV7 (Homo sapiens, UniProt Q9Y603 1-341); settings: protein: recombinant; tags: N-terminal GST; dsDNA, one strand shown
T10 sequence: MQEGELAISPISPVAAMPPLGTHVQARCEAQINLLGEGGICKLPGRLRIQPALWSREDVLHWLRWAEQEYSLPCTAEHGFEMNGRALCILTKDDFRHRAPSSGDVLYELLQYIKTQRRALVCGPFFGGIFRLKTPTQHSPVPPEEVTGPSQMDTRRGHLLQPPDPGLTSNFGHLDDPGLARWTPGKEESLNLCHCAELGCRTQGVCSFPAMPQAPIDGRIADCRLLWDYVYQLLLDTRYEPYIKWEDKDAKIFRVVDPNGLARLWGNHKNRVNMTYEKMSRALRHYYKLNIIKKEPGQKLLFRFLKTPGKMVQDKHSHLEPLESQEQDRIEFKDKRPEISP
Summary of the method: as §1

ELF5 = target: T11, ELF5 (Homo sapiens, UniProt Q9UKW6-2 1-255); settings: protein: recombinant; tags: N-terminal GST; dsDNA, one strand shown
T11 sequence: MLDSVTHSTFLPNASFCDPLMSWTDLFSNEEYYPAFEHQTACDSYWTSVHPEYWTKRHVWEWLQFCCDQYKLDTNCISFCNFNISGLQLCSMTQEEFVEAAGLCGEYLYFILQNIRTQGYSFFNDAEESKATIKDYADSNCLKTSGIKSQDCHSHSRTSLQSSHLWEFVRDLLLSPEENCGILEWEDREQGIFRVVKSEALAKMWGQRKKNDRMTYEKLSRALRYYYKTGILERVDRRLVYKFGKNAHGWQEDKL
Summary of the method: as §1

ETV3 = target: T12, ETV3 (Homo sapiens, UniProt P41162-2 1-143); settings: protein: recombinant; tags: N-terminal GST; dsDNA, one strand shown
T12 sequence: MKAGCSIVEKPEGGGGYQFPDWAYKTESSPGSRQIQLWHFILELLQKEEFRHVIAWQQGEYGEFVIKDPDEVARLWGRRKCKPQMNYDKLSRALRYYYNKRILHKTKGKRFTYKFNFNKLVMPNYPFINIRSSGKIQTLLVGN
Summary of the method: as §1

ETV6 = ETV6 (Homo sapiens, UniProt P41212 1-452); settings: protein: recombinant; tags: N-terminal GST; dsDNA, one strand shown
Sequence of ETV6 (P41212 whole entry): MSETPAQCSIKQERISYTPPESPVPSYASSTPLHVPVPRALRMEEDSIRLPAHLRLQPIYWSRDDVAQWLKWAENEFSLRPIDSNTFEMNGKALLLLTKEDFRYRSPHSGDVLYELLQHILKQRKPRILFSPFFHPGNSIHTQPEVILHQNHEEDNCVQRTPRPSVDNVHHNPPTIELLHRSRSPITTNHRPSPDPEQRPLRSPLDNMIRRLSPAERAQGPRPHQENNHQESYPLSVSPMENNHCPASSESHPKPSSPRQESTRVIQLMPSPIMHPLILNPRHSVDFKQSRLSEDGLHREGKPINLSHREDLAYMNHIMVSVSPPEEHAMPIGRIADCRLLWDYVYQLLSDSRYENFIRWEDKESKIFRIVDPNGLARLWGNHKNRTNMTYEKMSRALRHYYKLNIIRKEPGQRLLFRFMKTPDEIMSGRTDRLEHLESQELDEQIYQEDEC
Summary of the method: as §1

Question: Which results are given for TTGCAA?
Answer: binding signal (FEV): 1.12 fold enrichment (6-mer frequency, TF over GST control); binding signal (ETV5): 1.17 fold enrichment (6-mer frequency, TF over GST control); binding signal (HSF1): 1.07 fold enrichment (6-mer frequency, TF over GST control); binding signal (SPIC): 1.09 fold enrichment (6-mer frequency, TF over GST control); binding signal (ELF4): 1.19 fold enrichment (6-mer frequency, TF over GST control); binding signal (ELK4): 1.21 fold enrichment (6-mer frequency, TF over GST control); binding signal (ETV2): 1.22 fold enrichment (6-mer frequency, TF over GST control); binding signal (ELF3): 1.13 fold enrichment (6-mer frequency, TF over GST control); binding signal (CRX): 1.12 fold enrichment (6-mer frequency, TF over GST control); binding signal (ETV1): 1.27 fold enrichment (6-mer frequency, TF over GST control); binding signal (ERF): 1.15 fold enrichment (6-mer frequency, TF over GST control); binding signal (ETV3L): 1.19 fold enrichment (6-mer frequency, TF over GST control); binding signal (ETS2): 1.1 fold enrichment (6-mer frequency, TF over GST control); binding signal (SPDEF): 1.25 fold enrichment (6-mer frequency, TF over GST control); binding signal (ETV7): 1.19 fold enrichment (6-mer frequency, TF over GST control); binding signal (ELF5): 1.12 fold enrichment (6-mer frequency, TF over GST control); binding signal (ETV3): 1.18 fold enrichment (6-mer frequency, TF over GST control); binding signal (ETV6): 1.16 fold enrichment (6-mer frequency, TF over GST control)
